The test system of assay [1] is PRMT1 (protein arginine N-methyltransferase 1). Put plainly: small molecules binding arginine methyltransferase PRMT1 – biochemical, small-molecule microarray, 635 nm fluorescence, primary screen (AID 1088).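 Also: binding of Prmt1 protein to compounds spotted on small-molecule microarray slides.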 Particulars: higher = more signal.
A short description of assay [2]: growth effects on S. cerevisiae YJM789 – YJM789 clinical isolate, OD600, 24 h, basal, primary screen (AID 1089).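 Also: growth of clinical yeast isolate S. cerevisiae YJM 789 seeded 1000 cells per well; test concentration not given here.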 The following applies: higher = more signal, called active from +8 up or from −8 down.
Assay [3] is described as follows: S. pombe growth modifiers, basal conditions – strain 972, OD600, 24 h, no modulator, primary screen (AID 1090).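 Also: basal condition with compound alone and no growth modifier present; test concentration not given here.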 Particulars: S. pombe 972 growth, higher = more signal, called active from +8 up or from −8 down.
Assay [4] in a line: budding yeast growth modifiers under rapamycin – strain BY4716, OD600, 96 h, primary screen (AID 1091). Also: test concentration not given here. The following applies: S. cerevisiae BY4716 + rapamycin, higher = more signal, called active from +8 up or from −8 down.
Assay [5] addresses Torsin-1A-interacting protein 2 (Homo sapiens) (UniProt Q8NFQ8). Put plainly: small molecules binding lysate-expressed LULL1 – cell lysate, human LULL1 lysate, 635/667 nm fluorescence, primary screen (AID 1092).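 Also: probe is lysate of COS7 cells overexpressing human LULL1; score merges per-feature 667 nm fluorescence with signal-to-noise.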 The following applies: small-molecule microarray, hLULL1 lysate binding, 635 nm fluorescence; higher = more signal.
The nature of assay [6]: optical density change of DRC41 E. coli – strain DRC41, OD650, 24 h, E. coli filamentation project, primary screen (AID 1093).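 Also: MC1000 strain lacking acrAB efflux and sulA so SOS filamentation is blocked; test concentration not given here.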 Particulars: E. coli DRC41 growth, higher = more signal, called active from +8 up or from −8 down.
Assay [7] can be described thus: probe aLefty2 binding to arrayed compounds – biochemical, biotinylated probe, 635/667 nm fluorescence, primary screen (AID 1094).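 Also: score merges spot fluorescence near 667 nm with spot signal-to-noise ratio.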 Particulars: small-molecule microarray, higher = more signal.
Assay [8] concerns Noggin (protein binding on small-molecule microarray). Put plainly: small molecules binding Noggin protein – biochemical, 635/667 nm fluorescence, primary screen (AID 1095).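 Also: score merges 667 nm feature fluorescence with signal to noise over triplicate slides.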 Particulars: 635 nm fluorescence, higher = more signal.
In assay [9] the target is Neurogenic locus notch homolog protein 3 (Homo sapiens) (UniProt Q9UM47). Put plainly: small molecules binding NOTCH3 protein – biochemical, 635/667 nm fluorescence, primary screen (AID 1096). Particulars: small-molecule microarray, 635 nm fluorescence, higher = more signal.
Chain of Neurogenic locus notch homolog protein 3 (Homo sapiens) (Q9UM47 whole entry, looked up): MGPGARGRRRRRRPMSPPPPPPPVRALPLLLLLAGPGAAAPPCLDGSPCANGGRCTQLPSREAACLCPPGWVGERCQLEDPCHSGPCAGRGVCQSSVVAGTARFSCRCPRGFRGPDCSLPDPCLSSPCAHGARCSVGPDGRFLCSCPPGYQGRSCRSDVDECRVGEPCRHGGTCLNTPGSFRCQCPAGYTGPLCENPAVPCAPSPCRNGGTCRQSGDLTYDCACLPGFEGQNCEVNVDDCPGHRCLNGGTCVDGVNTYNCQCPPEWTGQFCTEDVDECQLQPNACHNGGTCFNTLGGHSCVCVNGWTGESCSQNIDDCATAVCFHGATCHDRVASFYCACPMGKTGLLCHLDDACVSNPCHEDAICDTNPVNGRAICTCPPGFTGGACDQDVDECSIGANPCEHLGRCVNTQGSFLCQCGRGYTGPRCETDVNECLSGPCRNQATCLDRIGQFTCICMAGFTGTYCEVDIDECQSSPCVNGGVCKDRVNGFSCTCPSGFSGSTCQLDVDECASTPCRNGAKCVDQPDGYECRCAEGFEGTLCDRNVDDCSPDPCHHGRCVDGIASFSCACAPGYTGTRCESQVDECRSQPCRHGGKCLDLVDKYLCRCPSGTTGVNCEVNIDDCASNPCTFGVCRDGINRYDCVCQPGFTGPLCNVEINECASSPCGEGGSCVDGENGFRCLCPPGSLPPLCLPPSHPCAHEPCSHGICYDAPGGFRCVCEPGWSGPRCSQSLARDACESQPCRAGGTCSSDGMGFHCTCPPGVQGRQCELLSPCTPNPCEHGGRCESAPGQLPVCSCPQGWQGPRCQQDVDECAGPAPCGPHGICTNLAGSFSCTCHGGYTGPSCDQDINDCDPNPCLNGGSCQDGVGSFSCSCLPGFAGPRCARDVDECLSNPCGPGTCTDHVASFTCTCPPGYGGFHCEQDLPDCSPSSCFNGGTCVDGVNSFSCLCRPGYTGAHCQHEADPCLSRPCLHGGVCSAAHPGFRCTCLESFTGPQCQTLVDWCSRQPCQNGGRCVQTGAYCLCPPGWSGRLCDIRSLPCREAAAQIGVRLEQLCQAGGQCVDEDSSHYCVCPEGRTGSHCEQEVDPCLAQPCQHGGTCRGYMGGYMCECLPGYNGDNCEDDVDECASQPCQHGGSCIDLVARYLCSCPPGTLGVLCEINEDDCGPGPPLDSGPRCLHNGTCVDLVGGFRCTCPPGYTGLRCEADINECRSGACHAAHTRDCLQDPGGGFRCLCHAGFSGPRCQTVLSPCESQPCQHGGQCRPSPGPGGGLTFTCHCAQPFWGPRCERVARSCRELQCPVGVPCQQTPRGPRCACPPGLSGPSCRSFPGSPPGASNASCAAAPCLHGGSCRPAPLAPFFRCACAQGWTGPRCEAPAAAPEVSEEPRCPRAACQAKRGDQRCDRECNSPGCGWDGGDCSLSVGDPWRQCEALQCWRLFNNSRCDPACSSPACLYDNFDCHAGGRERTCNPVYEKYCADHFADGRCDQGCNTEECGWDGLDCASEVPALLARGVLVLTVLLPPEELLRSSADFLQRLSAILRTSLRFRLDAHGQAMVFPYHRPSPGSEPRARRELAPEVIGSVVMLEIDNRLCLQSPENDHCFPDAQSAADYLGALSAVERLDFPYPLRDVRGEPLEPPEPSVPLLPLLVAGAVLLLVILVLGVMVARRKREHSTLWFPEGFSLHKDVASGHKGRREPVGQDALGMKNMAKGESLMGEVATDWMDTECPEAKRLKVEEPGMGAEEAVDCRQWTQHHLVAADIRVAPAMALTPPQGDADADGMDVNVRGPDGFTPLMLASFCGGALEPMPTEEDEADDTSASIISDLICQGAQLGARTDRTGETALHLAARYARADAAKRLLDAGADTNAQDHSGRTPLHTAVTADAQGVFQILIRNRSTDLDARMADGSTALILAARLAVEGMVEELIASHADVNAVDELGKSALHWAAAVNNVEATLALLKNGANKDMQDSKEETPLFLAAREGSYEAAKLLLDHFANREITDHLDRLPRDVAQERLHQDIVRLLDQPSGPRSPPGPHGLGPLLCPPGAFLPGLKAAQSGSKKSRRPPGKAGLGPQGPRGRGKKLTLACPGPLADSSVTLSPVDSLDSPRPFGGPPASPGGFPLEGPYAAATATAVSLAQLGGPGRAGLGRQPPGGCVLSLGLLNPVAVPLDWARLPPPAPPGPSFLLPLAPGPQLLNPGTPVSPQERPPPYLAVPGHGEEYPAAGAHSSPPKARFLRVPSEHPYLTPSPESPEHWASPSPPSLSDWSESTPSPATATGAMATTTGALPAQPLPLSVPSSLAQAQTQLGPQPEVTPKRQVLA
The nature of assay [10]: probe aEGFR binding to arrayed compounds – biochemical, biotinylated probe, 635/667 nm fluorescence, primary screen (AID 1097).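 Also: probe is a biotinylated anti-EGFR antibody binding compounds printed on slides; score combines fluorescence near 667 nm and signal to noise of each spot.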 The following applies: small-molecule microarray, higher = more signal.

Activity calls are given as the source filed them.

Chain of Torsin-1A-interacting protein 2 (Homo sapiens) (Q8NFQ8 whole entry, looked up): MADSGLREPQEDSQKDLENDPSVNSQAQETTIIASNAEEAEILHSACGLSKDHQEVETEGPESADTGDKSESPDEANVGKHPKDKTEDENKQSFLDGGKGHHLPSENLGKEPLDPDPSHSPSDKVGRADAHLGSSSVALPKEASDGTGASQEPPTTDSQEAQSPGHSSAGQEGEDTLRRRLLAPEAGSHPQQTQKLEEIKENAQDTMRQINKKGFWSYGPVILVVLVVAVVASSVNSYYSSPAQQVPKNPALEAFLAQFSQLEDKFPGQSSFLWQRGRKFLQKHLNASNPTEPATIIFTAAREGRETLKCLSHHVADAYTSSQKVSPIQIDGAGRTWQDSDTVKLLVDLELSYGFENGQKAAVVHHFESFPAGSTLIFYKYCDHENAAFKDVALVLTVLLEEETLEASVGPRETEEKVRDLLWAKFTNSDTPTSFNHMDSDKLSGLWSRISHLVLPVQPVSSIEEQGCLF

As for `COCCCN1C(=O)[C@@]2(Cc3ccccc31)c1ccccc1C(=O)N(Cc1ccccc1C(F)(F)F)[C@H]2c1ccc(CO)cc1`, the composite z-score in assay [1] is 0.979; in assay [5] it was 2.51; in assay [7], -0.143; in [8], 0.992; in [9], 0.627; in [10] it was -0.121. The z-score in [2] was 1.19 (inactive); in assay [3] it was 0.339 (inactive); in assay [4], -1.41 (inactive); in [6], -0.253 (inactive).
`COc1ccc(COC2OC[C@]3(C)[C@H]4C5=C(CN3C(=O)OC(C)(C)C)[C@H](C)C(CO)C(CO)C5CC[C@@H]24)cc1` (stereo not given in full): the composite z-score amounted to 0.482 in assay [1]; 3.27 in assay [5]; 0.341 in [7]; 0.277 in [8]; 1.06 in assay [9]; 0.0699 in [10]. The z-score in [2] is 0.677 (inactive); in assay [3], 0.805 (inactive); in [4], 0.502 (inactive); in [6], -1.76 (inactive).
Take `C=CCN(Cc1ccccc1)C(=O)C(c1cccs1)N(CCOCCO)C(=O)/C=C\C(=O)O` (stereo not given): the composite z-score is -0.785 in assay [1]; 1.2 in assay [5]; -0.0555 in [7]; -2.41 in assay [8]; -1.7 in assay [9]; -0.329 in assay [10]. Moreover, the z-score is -2.16 (inactive) in assay [2], 0.0374 (inactive) in assay [3], -1.01 (inactive) in assay [4] and 2.25 (inactive) in assay [6].
Consider `COC(=O)[C@@]1(Cc2ccc(OC)cc2)[C@H]2c3cc(C(=O)N4CCCC4)n(Cc4ccccc4)c3C[C@H]2CN1C(=O)c1ccccc1`, for which the composite z-score in assay [1] was 0.678; in [5] it was 3.37; in assay [7], 1.62; in [8] it was -0.242; in assay [9], 1.05; in assay [10], 1.25. Moreover, the z-score was -0.183 (inactive) in assay [2], 0.657 (inactive) in assay [3], 1.12 (inactive) in [4] and -0.801 (inactive) in [6].
In the case of `[N-]=[N+]=Nc1ccccc1C[C@@]1(C(=O)NCCN2CCOCC2)N=C(c2ccc(OCCCO)cc2)O[C@@H]1c1ccccc1`, the composite z-score in [1] was 1.55; in assay [5] it was 3.27; in assay [7], -0.0673; in assay [8], 0.748; in assay [9] it was 1.08; in assay [10], 0.0371. The z-score in assay [2] was -2.58 (inactive); in [3], -4.77 (inactive); in assay [4], -1.77 (inactive); in [6], 1.26 (inactive).
Turning to `Cc1ccc(S[C@]2(C(=O)NCCN3CCOCC3)CC(=O)N(Cc3ccccc3Cl)[C@@H]2c2ccc(CO)cc2)cc1`, the composite z-score in assay [1] is -0.241; in [5] it was 3.07; in assay [7] it was -0.057; in assay [8] it was -0.157; in assay [9], 0.201; in assay [10], -0.128. Moreover, the z-score in assay [2] was -1.17 (inactive); in assay [3] it was -0.895 (inactive); in assay [4], -0.812 (inactive); in assay [6] it was 0.149 (inactive).
In the case of `O=C1O[C@H](c2ccccc2)[C@H](c2ccccc2)N2[C@H]1[C@@H](C(=O)N1CCN(c3ncccn3)CC1)[C@]1(C(=O)Nc3ccc(C#CC4=CCCCC4)cc31)[C@H]2c1ccc(O)cc1`, the composite z-score was 1.54 in assay [1]; 2.76 in assay [5]; -0.0313 in assay [7]; 0.555 in [8]; 0.79 in assay [9]; 0.0624 in [10]. The z-score in assay [2] was 1.92 (inactive); in assay [3] it was 1.48 (inactive); in assay [4], 2.97 (inactive); in assay [6], 0.454 (inactive).
As to `CN1C(=O)C2C=CC(C(O)C3CC=CCC3)N(NC(=O)OC(C)(C)C)C2C1=O` (stereo not given), the composite z-score in [1] was 1.14; in assay [5], 3.54; in assay [7], -0.0379; in [8], 0.532; in assay [9] it was 0.95; in assay [10], -0.0197. In addition, the z-score was 0.0125 (inactive) in [2], 0.826 (inactive) in [3], 0.259 (inactive) in assay [4] and -1.16 (inactive) in assay [6].
On to `COCCOC(=O)N1C(=O)[C@@]2(c3cc(C#CC4=CCCCC4)ccc31)[C@H](C(=O)Nc1nc3ccccc3s1)[C@H]1C(=O)O[C@H](c3ccccc3)[C@H](c3ccccc3)N1[C@@H]2c1ccc(OCCO)cc1`, for which the composite z-score in [1] is 1.58; in assay [5] it was 1.82; in assay [7], -0.119; in assay [8] it was 1.23; in assay [9], 1.14; in [10], -0.0238. Further, the z-score is 2.47 (inactive) in assay [2], 1.97 (inactive) in assay [3], 2.07 (inactive) in assay [4] and 0.373 (inactive) in [6].
With `CC(=O)n1cc(C(O)C2C=CC3C(=O)N(C)C(=O)C3N2Nc2ccccc2)c2ccccc21` (stereo not given), the composite z-score in assay [1] is 1.05; in assay [5], 3.18; in [7], 0.347; in assay [8], 0.606; in assay [9], 1.12; in [10], -0.0644. In addition, the z-score was -0.0186 (inactive) in assay [2], 1.4 (inactive) in [3], 1.05 (inactive) in assay [4] and -0.77 (inactive) in assay [6].
For `CC(=O)NCCCC[C@@H]1NC(=O)[C@@H]2C[C@H](C(=O)NCCCCN(C)C)[C@H](c3cccc(OCCO)c3)N2C1=O`, the composite z-score in assay [1] is 0.558; in assay [5] it was 1.51; in [7] it was -0.0124; in assay [8] it was -0.104; in [9], 0.465; in [10] it was -0.127. Also, the z-score in [2] is -0.546 (inactive); in assay [3], 0.595 (inactive); in assay [4], -0.789 (inactive); in assay [6], 0.187 (inactive).
Turning to `O=C1c2ccccc2[C@@]2(Cc3ccccc3N(CC(F)(F)F)C2=O)[C@H](c2ccc(CO)cc2)N1Cc1ccccc1Cl`, the composite z-score in assay [1] is 1.22; in assay [5] it was -0.0577; in [7] it was -0.159; in assay [8] it was 0.476; in assay [9], -0.0169; in assay [10], -0.118. In addition, the z-score in [2] is -0.146 (inactive); in assay [3] it was -0.172 (inactive); in assay [4], -1.62 (inactive); in assay [6], 0.0194 (inactive).
Consider `O=C1OCCC/C=C\[C@H]2OC34C=CCN(Cn5nnc6ccccc65)C(=O)[C@H]3N(CCCCCCO)C(=O)[C@@H]4C12` (stereo not given in full), for which the composite z-score in [1] was 0.827; in [5], 3.5; in [7], -0.181; in assay [8], -0.272; in assay [9], -0.269; in assay [10], -0.224. In addition, the z-score was -3.24 (inactive) in assay [2], -0.0541 (inactive) in [3], -1.28 (inactive) in [4] and 2.87 (inactive) in [6].
`CN1C(=O)C2C=CC(C(O)c3ccc(-c4ccccc4)s3)N(N(c3ccccc3)c3ccccc3)C2C1=O` (stereo not given): the composite z-score is 0.668 in assay [1]; 1.93 in [5]; 0.164 in assay [7]; -0.132 in assay [8]; 1.12 in assay [9]; -0.0003 in [10]. In addition, the z-score was 0.187 (inactive) in assay [2], 0.947 (inactive) in assay [3], 1.33 (inactive) in assay [4] and -0.422 (inactive) in assay [6].

For the origin of these results see PubChem BioAssay.
